Hit rate of the full screen: of about 310,000 compounds, about 14,000 (4.5%) showed an effect of 50% or more. Effects have a minus sign here. The sample holds strong results, similar compounds and a random draw of the others, so the mix is not that of the screen.
Target: human ether-à-go-go-related gene (hERG) potassium channel (human, UniProt Q12809)
Experiment: primary screen, population patch clamp on CHO cells stably expressing hERG; higher = less effect of the substance
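Note: peak tail current of the secondary pulse compared with the same well before compound.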

human ether-à-go-go-related gene (hERG) potassium channel, sequence (Q12809 whole entry, looked up): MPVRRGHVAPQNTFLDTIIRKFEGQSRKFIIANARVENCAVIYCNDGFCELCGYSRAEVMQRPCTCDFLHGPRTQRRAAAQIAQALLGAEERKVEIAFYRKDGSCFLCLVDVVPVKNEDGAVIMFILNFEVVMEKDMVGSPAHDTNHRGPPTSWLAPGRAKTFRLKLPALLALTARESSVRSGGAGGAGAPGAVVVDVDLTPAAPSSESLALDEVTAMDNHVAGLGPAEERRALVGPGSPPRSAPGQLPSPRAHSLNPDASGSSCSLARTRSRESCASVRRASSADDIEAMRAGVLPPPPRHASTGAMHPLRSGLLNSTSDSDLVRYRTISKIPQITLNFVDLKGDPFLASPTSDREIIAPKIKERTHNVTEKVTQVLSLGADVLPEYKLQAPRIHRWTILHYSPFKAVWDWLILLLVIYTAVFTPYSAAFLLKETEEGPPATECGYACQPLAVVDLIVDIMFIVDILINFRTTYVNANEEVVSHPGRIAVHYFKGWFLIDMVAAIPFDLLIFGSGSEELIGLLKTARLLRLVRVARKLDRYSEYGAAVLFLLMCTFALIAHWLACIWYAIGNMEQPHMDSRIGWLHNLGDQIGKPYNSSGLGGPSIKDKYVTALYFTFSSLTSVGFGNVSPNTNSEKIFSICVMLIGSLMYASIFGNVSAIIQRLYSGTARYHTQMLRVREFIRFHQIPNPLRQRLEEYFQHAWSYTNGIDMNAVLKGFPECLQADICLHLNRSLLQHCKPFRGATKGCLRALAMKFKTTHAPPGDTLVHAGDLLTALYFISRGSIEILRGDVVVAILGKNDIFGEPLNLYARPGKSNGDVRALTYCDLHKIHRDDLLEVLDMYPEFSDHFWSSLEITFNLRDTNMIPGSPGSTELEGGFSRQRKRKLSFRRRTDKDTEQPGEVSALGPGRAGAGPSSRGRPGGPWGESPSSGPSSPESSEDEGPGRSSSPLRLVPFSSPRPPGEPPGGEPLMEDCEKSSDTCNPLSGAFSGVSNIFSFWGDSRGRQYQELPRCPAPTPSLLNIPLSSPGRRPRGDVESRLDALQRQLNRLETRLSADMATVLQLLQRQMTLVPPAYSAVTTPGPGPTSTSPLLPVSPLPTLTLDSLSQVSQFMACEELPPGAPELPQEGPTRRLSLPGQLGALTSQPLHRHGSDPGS

Going from CCN(CC(=O)Nc1c(F)cccc1F)C(=O)c1n[nH]c2ccccc12 to CCN(CC(=O)Nc1cc(Cl)ccc1C)C(=O)COc1cccc2c1OC(C)(C)C2, the “hERG current change (%, negative = inhibition) at 10uM” value falls from 10.4% to -4.2%.

Going from Cc1cccc(NC(=O)CSc2nnc(-c3ccco3)c(-c3ccco3)n2)c1C to Cc1cccc(C)c1NC(=O)CSc1nnc(-c2ccco2)c(-c2ccco2)n1, the “hERG current change (%, negative = inhibition) at 10uM” value falls from -66.4% to -67.1%.

First: Cc1ccccc1NC(=O)CSc1n[nH]c(-c2ccco2)n1
Second: Cc1ccccc1NC(=O)CSc1nnc(-c2ccco2)n1N
The “hERG current change (%, negative = inhibition) at 10uM” value of the first is higher: 10.1% for the first, 4.14% for the second.

Compared with Cc1cccc(C)c1NC(=O)CSc1nc(-c2ccco2)cc(C(F)(F)F)n1, Cc1cccc(C)c1NC(=O)CSc1nnc(-c2ccco2)n1N is lower in “hERG current change (%, negative = inhibition) at 10uM” value: 4.77% for the first, -4.1% for the second.

Going from Cc1ccccc1NC(=O)CSc1nnc(-c2ccco2)c(-c2ccco2)n1 to Cc1cccc(NC(=O)CSc2nnc(-c3ccco3)o2)c1C, the “hERG current change (%, negative = inhibition) at 10uM” value rises from -53.9% to -4.42%.

Going from Cc1cccc(NC(=O)CSc2nnc(CNC(=O)c3ccco3)n2C)c1C to COC(=O)c1cccc(NC(=O)c2ccco2)c1, the “hERG current change (%, negative = inhibition) at 10uM” value rises from -17.3% to 4.02%.

Compared with CCOc1ccc(C(=O)COC(=O)CN2C(=O)NC3(CCCCC3C)C2=O)cc1 (stereo not drawn), CN(C)S(=O)(=O)c1ccc(NC(=O)CN2C(=O)NC3(CCCC3)C2=O)cc1 is higher in “hERG current change (%, negative = inhibition) at 10uM” value: -42.7% for the first, 8.41% for the second.

Compared with CCOC(=O)C1CCN(C(=O)c2ccc(NC(=O)C3CCCO3)cc2)CC1 (stereo not drawn), CC(=O)Nc1ccc(NC(=O)c2cc(S(=O)(=O)N3CCCCC3)ccc2C)cc1 is higher in “hERG current change (%, negative = inhibition) at 10uM” value: -9.35% for the first, 5.45% for the second.

First: Cc1[nH]n2c(=O)cc(C(C)C)nc2c1-c1ccccc1
Second: Cc1cc(OC(C)C)nc(NCc2ccccc2)n1
The “hERG current change (%, negative = inhibition) at 10uM” value of the first is lower: -12.1% for the first, -3.54% for the second.

Going from Clc1ccc(CSc2ccc(-c3ccccn3)nn2)cc1 to CCOc1cccc(-c2nn3c(-c4ccccn4)nnc3s2)c1, the “hERG current change (%, negative = inhibition) at 10uM” value rises from -2.04% to 6.33%.

Compared with Cc1ccc(S(C)(=O)=O)cc1C(=O)Nc1cccc(S(=O)(=O)N2CCCCCC2)c1, Cc1ccc(S(=O)(=O)N2CCOCC2)cc1C(=O)Nc1cccc(S(=O)(=O)N2CCCC2)c1 is higher in “hERG current change (%, negative = inhibition) at 10uM” value: -65.2% for the first, -38.3% for the second.

First: CSc1ncccc1C(=O)Nc1ccc(S(=O)(=O)N2CCCC2)cc1
Second: CSc1ncccc1C(=O)Nc1cccc(S(=O)(=O)N2CCCCC2)c1
The “hERG current change (%, negative = inhibition) at 10uM” value of the first is higher: -16.6% for the first, -64.3% for the second.

First: CCOc1ncccc1C(=O)Nc1cccc(S(=O)(=O)N2CCCCC2)c1
Second: Cc1cccc(NC(=O)NCCN2CCCCC2)c1
The “hERG current change (%, negative = inhibition) at 10uM” value of the first is higher: -7.03% for the first, -25% for the second.

First: COc1ccc(OC2C(=O)N(Cc3ccc4c(c3)OCO4)C2c2sccc2C)cc1 (stereo not drawn)
Second: CC(C)(C)c1ccc(C(=O)Oc2ccc3c(c2)OCC3=O)cc1
The “hERG current change (%, negative = inhibition) at 10uM” value of the first is lower: -5.31% for the first, 2.55% for the second.

Going from O=CNCC(=O)NC1CCCCCC1 to O=C(COc1ccc(Br)cc1Br)NC1CCCC1, the “hERG current change (%, negative = inhibition) at 10uM” value falls from 20.5% to 12.9%.

Compared with COc1ccc(CN2C(=O)c3cccnc3C2=O)cc1S(=O)(=O)N(C)Cc1ccco1, CN(Cc1ccco1)S(=O)(=O)c1ccc(CN2C(=O)c3cccnc3C2=O)s1 is lower in “hERG current change (%, negative = inhibition) at 10uM” value: -13.3% for the first, -63.4% for the second.

First: O=C1c2cccnc2C(=O)N1Cc1ccc(S(=O)(=O)NCc2ccco2)s1
Second: O=C(C1=C(O)C(=O)N(c2ncccn2)C1c1ccc(Cl)cc1)c1ccco1 (stereo not drawn)
The “hERG current change (%, negative = inhibition) at 10uM” value of the first is higher: 16.2% for the first, 7.37% for the second.

Compared with O=C(CCl)N=c1sccn1Cc1ccccc1Cl, O=C1CSc2ccccc2N1Cc1ccccc1F is lower in “hERG current change (%, negative = inhibition) at 10uM” value: -5.61% for the first, -55.8% for the second.

Going from COc1cc(/C=C(\C#N)C(=O)NCc2cccs2)ccc1O to O=C(/C=C/c1ccccc1)NC(=S)NNC(=O)Cc1cccs1, the “hERG current change (%, negative = inhibition) at 10uM” value rises from -0.725% to 22.5%.

Compared with O=C(COc1ccc(Br)cc1CNC1CCCCC1)NCCc1ccccc1, Cl.O=C(COc1ccc(Br)cc1CNC1CCCC1)Nc1ccccc1 is higher in “hERG current change (%, negative = inhibition) at 10uM” value: -77% for the first, -73.1% for the second.

First: O=C(COc1ccc(Br)cc1CO)Nc1ccccc1
Second: O=C(COc1ccc(Br)cc1CO)Nc1ccc(F)cc1
The “hERG current change (%, negative = inhibition) at 10uM” value of the first is higher: -10.4% for the first, -32.8% for the second.

Compared with CCOc1cc(CNC2CCCC2)c(Cl)cc1OCC(=O)Nc1ccccc1, CCOc1cc(CNCC(C)C)c(Cl)cc1OCC(=O)Nc1ccccc1 is higher in “hERG current change (%, negative = inhibition) at 10uM” value: -67.8% for the first, -15.2% for the second.

Going from COc1ccccc1NC(=O)COc1ccc(Br)cc1CNC1CCCC1 to COc1ccccc1NC(=O)COc1ccc(Br)cc1CO, the “hERG current change (%, negative = inhibition) at 10uM” value rises from -53.2% to -4.58%.

Compared with COc1ccc(Br)cc1CN(C)CC(=O)NCCc1ccccc1.O=C(O)C(=O)O, Brc1ccc(OCc2ccccc2)c(CNCC2CCCO2)c1.Cl (stereo not drawn) is lower in “hERG current change (%, negative = inhibition) at 10uM” value: -14.7% for the first, -50% for the second.

First: COc1cc(CNC2CCCC2)cc(Br)c1OCC(=O)Nc1ccccc1C
Second: CCCNCc1cc(OCC)c(OCC(=O)Nc2ccccc2)cc1Br
The “hERG current change (%, negative = inhibition) at 10uM” value of the first is higher: -1.01% for the first, -24.7% for the second.

First: COC(=O)c1cc(C(=O)CC(C)C)c[nH]1
Second: COc1cc(-c2noc(C)c2C(=O)NCCc2c[nH]c3ccccc23)cc(OC)c1OC
The “hERG current change (%, negative = inhibition) at 10uM” value of the first is higher: 16.7% for the first, 0.397% for the second.

Going from COc1ccc(NC(=O)CCS(=O)(=O)c2cc3c(cc2Cl)NC(=O)CO3)cc1OC to COc1ccccc1CNCc1cc(OC)c(OC)cc1OC, the “hERG current change (%, negative = inhibition) at 10uM” value falls from 9.57% to -10.3%.

Compared with O=C(NCCc1ccccn1)C1CCCN(S(=O)(=O)Cc2ccccc2)C1 (stereo not drawn), COCCn1cnc2c1c(=O)n(CC(=O)OCC(=O)NCCCc1ccccc1)c(=O)n2Cc1ccccc1 is lower in “hERG current change (%, negative = inhibition) at 10uM” value: 9.26% for the first, -57.9% for the second.

Going from Cl.Fc1ccc(COc2ccc(Br)cc2CNCC2CCCO2)cc1 (stereo not drawn) to Cl.Fc1ccccc1COc1ccc(Br)cc1CNCC1CCCO1 (stereo not drawn), the “hERG current change (%, negative = inhibition) at 10uM” value falls from -63.5% to -68.3%.

First: CCOc1ccccc1CNCC1CCCO1.Cl (stereo not drawn)
Second: COc1ccc(Br)cc1CNCC1CCCO1 (stereo not drawn)
The “hERG current change (%, negative = inhibition) at 10uM” value of the first is higher: 11.5% for the first, 5.7% for the second.

Going from Brc1cccc(CNCC2CCCO2)c1 (stereo not drawn) to CCOc1ccc2nc(NC(=O)CSc3nnc(-c4ccncc4)n3CC3CCCO3)sc2c1 (stereo not drawn), the “hERG current change (%, negative = inhibition) at 10uM” value falls from 4.72% to 3.71%.

Compared with Fc1ccc(NC(=S)NCCc2ccc(Cl)cc2)cc1, O=C1CSc2ccccc2N1Cc1ccc(F)cc1 is lower in “hERG current change (%, negative = inhibition) at 10uM” value: 1.47% for the first, -38.4% for the second.

Going from COCCn1cnc2c1c(=O)n(CC(=O)OCC(=O)NCC(F)(F)F)c(=O)n2Cc1ccccc1 to COCCn1cnc2c1c(=O)n(CC(=O)NN)c(=O)n2Cc1ccccc1, the “hERG current change (%, negative = inhibition) at 10uM” value rises from 4.6% to 8.95%.

Compared with COc1ccc(CNS(=O)(=O)c2ccc(S(=O)(=O)NC3CC3)cc2)cc1, O=S(=O)(O)c1ccc(N=NNc2ccc(Br)cc2)cc1 is higher in “hERG current change (%, negative = inhibition) at 10uM” value: 17.9% for the first, 30.7% for the second.

First: O=C(O)CN1C(=O)CSc2ccccc21
Second: CCN1C(=O)c2ccccc2Sc2ccc(C(=O)NCCN3CCOCC3)cc21
The “hERG current change (%, negative = inhibition) at 10uM” value of the first is lower: -30.6% for the first, -5.49% for the second.

Going from CC1(C)CC(NNCCC#N)=CC(=[N+]2CCCC2)C1.[I-] to CCN(CC)C1=CC(=[N+]2CCCC2)CC(C)(C)C1.[I-], the “hERG current change (%, negative = inhibition) at 10uM” value falls from 5.87% to -4.08%.

Going from CN(Cc1ccccc1)C1=CC(=[N+]2CCCC2)CC(C)(C)C1.[I-] to CN(Cc1ccccc1)C1=CC(=[N+]2CCCCC2)CC(C)(C)C1.[I-], the “hERG current change (%, negative = inhibition) at 10uM” value rises from -55.4% to -54.3%.

First: CC1(C)CC(N2CCN(C(c3ccccc3)c3ccccc3)CC2)=CC(=[N+]2CCCCC2)C1.[I-]
Second: CC1(C)CC(N2CCN(Cc3ccccc3)CC2)=CC(=[N+]2CCCCC2)C1.[I-]
The “hERG current change (%, negative = inhibition) at 10uM” value of the first is lower: -72.1% for the first, 7.04% for the second.

Going from CC1(C)CC(N2CCCC2)=CC(=[N+]2CCCCCC2)C1.[I-] to CC1(C)CC(N2CCCCC2)=CC(=[N+]2CCCCC2)C1.[I-], the “hERG current change (%, negative = inhibition) at 10uM” value rises from -8.68% to 8.09%.

Compared with CC1(C)CC(N2CCN(c3ccccc3)CC2)=CC(=[N+]2CCCC2)C1.[I-], CC1(C)CC(N2CCCC2)=CC(=[N+]2CCCC2)C1.[I-] is higher in “hERG current change (%, negative = inhibition) at 10uM” value: -15.3% for the first, -12.1% for the second.

Compared with CC1(C)CC(N2CCCC2)=CC(=[N+]2CCCCC2)C1.[I-], CCCN(CCC)C1=CC(=[N+]2CCCC2)CC(C)(C)C1.[I-] is lower in “hERG current change (%, negative = inhibition) at 10uM” value: 3.58% for the first, -72.4% for the second.

Compared with CCCC(C(=O)O)n1c(O)c(C=C2N=c3ccccc3=N2)sc1=S (stereo not drawn), CCC(C)n1c(SCC(=O)/C(C#N)=C(\C)N)nc2ccccc2c1=O (stereo not drawn) is lower in “hERG current change (%, negative = inhibition) at 10uM” value: 6.16% for the first, -15.3% for the second.

Going from N#Cc1ccc(C23CC4(C2)[C@H](CN(P(=O)(c2ccccc2)c2ccccc2)[C@@H]4c2ccccc2)C3c2ccc(Cl)nc2)cc1 (stereo partly drawn) to O=C(/C=C/c1ccco1)Nc1ccc(Oc2ccccc2)cc1, the “hERG current change (%, negative = inhibition) at 10uM” value rises from -8% to -5.74%.

Going from COc1ccccc1-c1coc2c(CN3CCN(CCO)CC3)c(O)ccc2c1=O to CCOc1cccc(-c2nn3c(-c4ccco4)nnc3s2)c1, the “hERG current change (%, negative = inhibition) at 10uM” value falls from 17.7% to -49.4%.

Compared with N=c1c2c3c(sc2ncn1Nc1ccccc1)CCC3, COc1cccc(-c2nn3c(-c4ccccn4)nnc3s2)c1 is higher in “hERG current change (%, negative = inhibition) at 10uM” value: -29.6% for the first, -28% for the second.

Going from COc1cccc(-c2nn3c(-c4cc(C)[nH]n4)nnc3s2)c1 to CCOc1cccc(-c2nn3c(-c4cc(C)[nH]n4)nnc3s2)c1, the “hERG current change (%, negative = inhibition) at 10uM” value falls from -57.5% to -58.2%.

For COc1cccc(-c2nn3c(-c4cccc(C)c4)nnc3s2)c1, the “hERG current change (%, negative = inhibition) at 10uM” value was 17.5%.

Source: PMC4336329 (PLoS ONE, 2015)
